Compound activity deposited in PubChem by Center for Chemical Genomics, University of Michigan.
Most compounds without a hit are left out; they make up all but 0.93% or so of the library.
HIV TAR-Tat – HIV-1 TAR-Tat binding disruption; HIV-1 TAR RNA, Tat peptide displacement FRET; hits give high values; z-score (no concentration beside the values); hit rate 0.6% among 100,000; AID 1259389; active = z-score of 3 or more in at least 2 runs
CDC25B-CDK2 inh – human CDC25B-CDK2/CyclinA binding inhibition. AID 1259370. z-score (no concentration beside the values). HTRF CDC25B-CDK2/CyclinA binding, anti-His/anti-Flag; hits give high values. hit rate 0.72% among 94,000; in the data active = z-score above about 3.2
An asterisk follows results filed as active; x = no result shown; ! = not active in a repeat.

SMILES	HIV TAR-Tat	CDC25B-CDK2 inh
CCn1nc(-c2ccccc2)nc2c(=O)n(C)c(=O)nc1-2	-7.7	-0.92
Cc1ccc(C2SCC(=O)Nc3c2c(C)nn3-c2ccc(C)cc2)cc1 (stereo unspecified)	1.4	-2.2
CN(C)[C@@H]1C(=O)C(C(N)=O)=C(O)[C@@]2(O)C(=O)C3=C(O)c4c(O)ccc(Cl)c4[C@@](C)(O)[C@H]3C[C@@H]12	12*	x
CCC1(CCC(C)C)C(=O)NC(=O)N=C1O (stereo unspecified)	x	-1.8
CN1CCc2cc(O)cc3c2[C@H]1Cc1ccc(O)c(O)c1-3	x	-0.62
COc1ccc(Cc2nccc3cc(OC)c(OC)cc23)cc1OC	1.6	13*
Cc1nccc2c1[nH]c1ccccc12	19*	-1.2
CC(C)=CCCC1=CC(=O)c2c(O)ccc(O)c2C1=O	34*	x
Cc1cc2c(C(C)C)c(O)c(O)c(C=O)c2c(O)c1-c1c(C)cc2c(C(C)C)c(O)c(O)c(C=O)c2c1O	26*!	-0.45
Cc1[nH]nc2c1C(c1ccc(Cl)cc1)SCC(=O)N2 (stereo unspecified)	1.4	-1.4
O=C(Nc1ccc2c(c1)OCCO2)N1Cc2ccccc2-n2cccc2C1c1ccc(F)cc1 (stereo unspecified)	-0.36	x
CN1CCc2nc(SCc3cccnc3)c(C#N)cc2C1	-2.5	19*
O=[N+]([O-])c1cc(O)c(O)c([N+](=O)[O-])c1	9.5*	-3.6
CC[C@@H](C)C(=O)O[C@H]1[C@H](O)[C@H]2[C@@H](CN3C[C@@H](C)CC[C@H]3[C@@]2(C)O)[C@@H]2C[C@]34OC5(O)[C@@H](OC(=O)C(C)(O)C(C)O)CC[C@@]3(C)[C@@H]5[C@@H](OC(C)=O)[C@@H](OC(C)=O)[C@H]4[C@@]21O (stereo partly specified)	10*	x
Fc1ccc(C2CC(c3cccnc3)Nc3nnnn32)cc1 (stereo unspecified)	x	-1.6
CC12CN3CC(C)(CN(C1)C3c1ccco1)C2 (stereo unspecified)	x	-0.77
Fc1ccccc1CNCCc1c[nH]c2ccccc12	0.3	2.3
CC[C@@H](CO)NC(=O)[C@@H]1C=C2c3cccc4c3c(cn4C)C[C@H]2N(C)C1	x	1.1
COc1ccc(OC)c(C2C3C(=NN2C(C)=O)C2CCN3CC2)c1 (stereo unspecified)	0.97	1.8
CSc1ccc(C2C3C(=NN2C(C)=O)C2CCN3CC2)cc1 (stereo unspecified)	1.6	-3.2
CN1C(=O)C(C)(C)c2cc(S(=O)(=O)N3CC4CC(C3)c3cccc(=O)n3C4)ccc21 (stereo unspecified)	1.1	x
CC(=O)O[C@H]1C(=O)[C@@]2(C)[C@H]([C@H](OC(=O)c3ccccc3)[C@]3(O)C[C@H](O)C(C)=C1C3(C)C)[C@]1(OC(C)=O)CO[C@@H]1C[C@@H]2O	1.4	x
CCN(CC)C(=O)c1ccc(N2C(=O)C(C)CS2(=O)=O)cc1Cl (stereo unspecified)	1.9	-2.7
c1ccc(CNCCc2c[nH]c3ccccc23)cc1	-0.73	1.3
COc1ccc(CC2NCCc3cc(OC)c(OC)cc32)cc1OC (stereo unspecified)	37*	-0.3
CCCCCCC(C)(C)c1ccc([C@@H]2CCC[C@H](O)C2)c(O)c1	1.2	x
O=C(CCC(=O)N1CC2CC(C1)c1cccc(=O)n1C2)NCc1cccs1 (stereo unspecified)	-0.17	0.36
